# In PubChem BioAssay AID720707 (National Center for Advancing Translational Sciences (NCATS), 2013):
# The whole screen tested about 360,000 compounds, of which about 270 (0.075%) were called active. The entries come from a sample that favours actives as a whole. A number with no mark means an inactive call. Calls come from the whole dose curve; as a rule, active = well fitted activation curve with a large enough effect; inconclusive = small, poorly fitted or top-dose-only effect; inactive = no such curve, though single readings can be large or run the other way.
# Biological target: Rap guanine nucleotide exchange factor 3 (Homo sapiens) (UniProt O95398)
# Assay: qHTS for Agonist of cAMP-regulated guanine nucleotide exchange factor 3 (EPAC1): primary screen; note: nearly all actives have a fitted effect of over 60% in size
# Conditions: biochemical assay; series mostly up to 154 µM; activation: at the top concentration
# Source text: In multi-cellular eukaryotic organisms, the effects of cAMP are transduced by two ubiquitously-expressed intracellular cAMP receptors, the classic protein kinase A/cAMP-dependent protein kinase (PKA/cAPK) and the more recently discovered exchange protein directly activated by cAMP/cAMP-regulated guanine nucleotide exchange factor (EPAC/cAMP-GEF). Both PKA and EPAC are ubiquitously expressed in all tissues, and an increase in intracellular cAMP levels will lead to the activation of both PKA and EPAC. Therefore, careful dissections of the individual role and relative contribution of EPAC and PKA within the overall cAMP signaling in various model systems are critical for further elucidating the mechanism of cAMP signaling. To date no EPAC-specific antagonists and agonist, as well as isoform-specific agonists have been reported, and developing EPAC-specific pharmacological probes to determine the physiological functions that EPAC play in the overall cAMP-mediated signaling remains a major challenge within the research field. Furthermore, identified regulators of EPAC may lead to new mechanism-based therapeutic strategies specifically targeting the EPAC / cAMP-signaling components as EPAC has been implicated to play important roles in major human pathological conditions such as diabetes, heart disease, and cancer.
# This qHTS will be used to screen the Molecular Libraries Small Molecule Repository (MLSMR) as a concentration-titration series using the NCGC unique quantitative screening (qHTS) platform to find activators for EPAC1. In addition, this assay will also be used as a counterscreen for the EPAC2 qHTS. This fluorescent based assay is developed and validated for EPAC1 that measures exchange using EPAC effector Rap1 complex with BODIPY-GDP, a GDP analog with a tethered fluorophores. Activators are identified by monitoring the change in fluorescence signal as the exchanged free BODIPY-GDP has a reduced fluorescence compared to Rap1-bound BODIPY-GDP. Increase in signal (activation) is the desired outcome for the EPAC1 agonist while no activity in this assay is desired for the EPAC2 agonist counterscreen.
# [1] de Rooij, J., Zwartkruis, F. J., Verheijen, M. H., Cool, R. H., Nijman, S. M., Wittinghofer, A., and Bos, J.L. (1998) Nature 396, 474-477
# NIH Chemical Genomics Center [NCGC]
# NIH Molecular Libraries Probe Centers Network [MLPCN]
# Assay Submitter (PI): Xiaodong Cheng, The University of Texas Medical Branch
# Briefly, three uL of reagents (100 nM EPAC1, 250 nM RAP1B-BODIPY-GDP, 50 uM GDP) were dispensed into a 1536-well Greiner black solid-bottom medium binding assay plate. Controls and test compounds (23 nL) were transferred to the plate via a Kalypsys pin tool equipped with a 1536-pin array. The plates were centrifuged at 1,000 rpm for 15 seconds followed by 5 minute incubation at room temperature. The assay plates were read at 5 minute intervals for 30 minutes in the ViewLux plate reader using 480nm excitation and 540nm emission filters. The results were normalized to the agonist positive control of 6.5 mM cAMP.
# Potency is the fitted concentration of half-maximal effect.
# Chain of Rap guanine nucleotide exchange factor 3 (Homo sapiens) (O95398 whole entry, looked up): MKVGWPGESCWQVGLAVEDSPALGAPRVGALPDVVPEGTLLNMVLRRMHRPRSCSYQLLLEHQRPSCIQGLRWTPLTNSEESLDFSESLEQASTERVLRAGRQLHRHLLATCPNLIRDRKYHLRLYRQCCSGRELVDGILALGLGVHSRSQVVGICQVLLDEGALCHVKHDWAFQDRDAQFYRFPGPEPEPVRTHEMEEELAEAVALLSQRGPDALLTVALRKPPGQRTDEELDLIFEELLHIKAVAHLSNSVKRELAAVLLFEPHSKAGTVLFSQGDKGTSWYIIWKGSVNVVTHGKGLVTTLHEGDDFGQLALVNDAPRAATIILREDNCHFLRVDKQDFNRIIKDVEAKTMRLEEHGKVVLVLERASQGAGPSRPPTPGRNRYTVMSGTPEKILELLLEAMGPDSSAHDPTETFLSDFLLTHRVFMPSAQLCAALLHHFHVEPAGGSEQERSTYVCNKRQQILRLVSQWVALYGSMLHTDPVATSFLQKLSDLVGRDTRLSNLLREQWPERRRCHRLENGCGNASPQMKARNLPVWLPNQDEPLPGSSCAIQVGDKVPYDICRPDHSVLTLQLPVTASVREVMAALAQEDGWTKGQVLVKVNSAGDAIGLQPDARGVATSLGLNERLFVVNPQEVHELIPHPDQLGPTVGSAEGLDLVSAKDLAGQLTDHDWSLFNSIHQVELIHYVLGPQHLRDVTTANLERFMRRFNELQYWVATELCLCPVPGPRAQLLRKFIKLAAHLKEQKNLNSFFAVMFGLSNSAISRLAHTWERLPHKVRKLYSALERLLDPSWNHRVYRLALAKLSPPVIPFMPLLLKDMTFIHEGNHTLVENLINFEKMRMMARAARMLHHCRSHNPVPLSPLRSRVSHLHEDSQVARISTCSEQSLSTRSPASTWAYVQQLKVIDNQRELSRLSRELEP
SMILES,activation [%],Potency
Cc1sc2ncn(CC(=O)NCCCC(=O)N(C)Cc3ccccc3)c(=O)c2c1C,-8.88,
CC(=O)Nc1ccc(NC(=O)CN2C(=O)COc3ccc(S(=O)(=O)N4CCCCC4)cc32)cc1,15.4,
O=C(CSc1nnc(-c2ccncc2)o1)NCc1ccc(Cl)cc1,13.5,
CCOC(=O)c1c(NC(=O)CNC2CCCc3ccccc32)sc(C(N)=O)c1C (centres undefined),3.57,
C=CCN(CC=C)C(=O)COC(=O)c1n[nH]c2ccccc12,6.61,
CC(=O)Nc1ccc(S(=O)(=O)NNC(=O)CCc2ccccc2)cc1,-0.565,
CC(C)N1CCC(=NNc2ccc([N+](=O)[O-])cc2S(=O)(=O)N2CCOCC2)CC1,4.79,
O=C(c1ccc(CS(=O)Cc2ccccc2Cl)o1)N1CCN(c2ccccc2)CC1 (centres undefined),11,
Cn1c(=O)[nH]c(=O)c2c1nc(N(CCO)Cc1ccccc1)n2Cc1ccccc1Cl,-2.01,
CCOc1cc(/C=C2/N=C(c3ccc(C(C)(C)C)cc3)OC2=O)cc(Cl)c1OS(C)(=O)=O,4.21,
O=C(C[C@H]1CC[C@H]2[C@@H](COC[C@H](O)CN2C(=O)c2ccccn2)O1)N1CCN(c2ccccc2)CC1,-8.67,
Cc1ccc(CNC(=O)c2cccc3c2C(=O)c2ccc(N4CCC(C)CC4)cc2S3(=O)=O)cc1,,89.1 µM (active)
COCCCNc1nc2ccccc2nc1NS(=O)(=O)c1ccc(F)cc1,-1.08,
Cc1cc(C)n2nc(C(=O)N(C)C(c3ccccc3)c3ccccc3)nc2n1,-4.38,
CCOC(=O)C1CCN(Cc2ccc(-c3ccccc3)cc2)CC1,12,
CN(CC(O)COc1ccc(S(=O)(=O)N2CCOCC2)cc1Cl)C1CCCCC1 (centres undefined),7.39,
NC(=O)C1CCN(C(=O)c2ccc(-c3ccccc3)cc2)CC1,-6.39,
COCCN1C(=O)c2oc3c(C)cc(C)cc3c(=O)c2C1c1cccc(O)c1 (centres undefined),20.3,
CC(=O)NC(C)(C)C1CC=C(C)/C(=N\O)C1 (centres undefined),1.89,
O=C(Nc1ccccc1Cl)NC1(C(=O)N2CCOCC2)CCCCC1,12.8,
Cc1ccc(-c2nc(C)sc2CC(=O)OCC(=O)Nc2c(F)cccc2F)cc1,10.9,
Cc1ccc(C(=O)OCC(=O)NCc2cc(C)c(O)c(C)c2)cc1S(=O)(=O)N1CCCCC1,9.64,
CC(Cc1cccs1)NC(=O)c1cccc(Cl)c1 (centres undefined),5.93,
CCOc1ccc(S(=O)(=O)N/N=C(\C)c2ccc(Cl)c(Cl)c2Cl)cc1,-2.38,
CCOC(=O)c1ccccc1NC(=O)COC(=O)CCC(=O)N1CCOCC1,3.89,
CCOc1ccc(NC(=O)C2CCN(C(=O)N3CCOc4ccccc43)CC2)cc1,-0.584,
COc1ccc(NC(=O)NCCN2CCN(c3ccc(C)cc3)CC2)c(Cl)c1,-6.15,

SMILES,activation [%],Potency
COc1cc(Cl)c(C)cc1NC(=O)CSc1nnc(CN2CCCC2)o1,-0.0539,
O=c1cccc(-c2ccc(Br)cc2)o1,1.51,
O=C1CCCN2N=C(SCC(=O)Nc3ccc(Br)cc3)SC2=N1,17.5,
O=C(COc1ccc2ccccc2c1)N1CCN(C(=O)c2cccs2)CC1,-6.98,
CC(=O)N1c2ccc(S(=O)(=O)N3CCCC(C(=O)NCc4ccc(Cl)cc4)C3)cc2CC1C (centres undefined),2.25,
CC(NC(=O)CCC(=O)N1CCN(S(=O)(=O)c2ccc(Cl)cc2)CC1)c1ccccc1 (centres undefined),4.86,
O=C(NC(=S)Nc1ccc(Br)cc1F)C1CCCCC1,7.55,
O=C(COc1ccccc1)N1CCN=C1SCc1cccc(F)c1,-1.1,
Cn1c(=O)[nH]c(=O)c2c1[nH]c(=S)n2Cc1ccccc1,-0.212,
Cc1cccc(OCC(O)Cn2c(N3CCCCC3)nc3c2c(=O)[nH]c(=O)n3C)c1 (centres undefined),-3.51,
CCOC(=O)c1cc(-c2ccc(F)cc2)n(CC(=O)NCc2ccccn2)c1C,-10.1,
N#CCCn1ncc2ccccc21,14.3,
CS(=O)(=O)N1CCc2cc(C(=O)Nc3ccccc3Br)ccc21,4.31,
O=C(C1CCN(c2nnc(-n3cccc3)s2)CC1)N1CCc2ccccc2C1,-1.95,
Cc1cc(Cl)ccc1NNC(=O)c1snnc1C,-2.36,
CCN(CC(=O)Nc1c(F)cccc1F)C(=O)Cc1cccs1,9.59,
Cc1ccc(CN2CCN(c3ccccc3Cl)CC2)o1,3.65,
O=C(O)CSCNC(=O)CC12CC3CC(CC(C3)C1)C2,2.38,
Cc1cc(NC(=O)/C=C/C(=O)N(c2ccccc2C)C(C(=O)NC2CCCC2)c2ccc(F)cc2)no1 (centres undefined),15.6,
CCC1CCCCN1C(=S)Nc1ccc(S(=O)(=O)Nc2ncccn2)cc1 (centres undefined),12.6,
CC(=O)N[C@H]1[C@H]([C@H](O)[C@H](O)CO)OC(C(=O)O)=C[C@@H]1O,-3.76,
CC(C)COC(=O)c1ccc(NC(=O)C2C3C=CC(C3)C2C(=O)O)cc1 (centres undefined),14.5,
Cc1cc(NS(=O)(=O)c2ccc(NC(=O)C(C)Oc3cccc(C)c3C)cc2)nc(C)n1 (centres undefined),2.53,
CCCc1ccc(OCC(O)CN2CCN(CCO)CC2)cc1 (centres undefined),11,
O=C(NCCc1ccco1)C(=O)NCCC1CCCCN1S(=O)(=O)c1ccccc1 (centres undefined),1.6,
CC(C)Cc1ccc(S(=O)(=O)N2CCN(C(=O)c3ccco3)CC2)cc1,-8.05,
O=C(C1=C(O)C(=O)N(CCOCCO)C1c1ccccn1)c1cccs1 (centres undefined),1.34,
